# Source: PubChem BioAssay (Tox21)
# Values joined by “and” are separate entries in the source; they are usually repeats but may differ in a detail not shown here. Identical values can stand only once. Inconclusive results are not listed. Where a call stands in place of a potency, no number is given. The source holds several records for some structures; these can differ, active in one and inactive in another. Active and inactive are the calls of the source. Unless noted, calls follow the shape of the dose curve; as a rule, active = well fitted curve in the direction sought with a large enough effect in the repeat runs; inconclusive = weak or mixed curves; inactive = no such curve, though single readings can be large; an effect the other way counts as inactive or inconclusive.
# Key:
# [1] = qHTS assay to identify small molecule antagonists of the thyroid receptor (TR) signaling pathway - cell viability counter screen (AID 743064); settings: GH3.TRE-Luc viability, CellTiter-Fluor, 24 h; series mostly up to 70.3 µM; also: nearly all actives have a fitted effect of over 50% in size
# Method in brief: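 Viability of T3-stimulated (1 nM final) GH3.TRE-Luc cells is measured by CellTiter-Fluor fluorescence after 23.5 h compound exposure at 37 °C plus 30 min reagent incubation.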
# [2] = test system: thyroid hormone receptor (rat, GH3 cells); experiment: qHTS assay to identify small molecule agonists of the thyroid receptor (TR) signaling pathway (AID 743066; calls by dose curve); settings: GH3.TRE-Luc cells, TR agonist luciferase, 24 h; series mostly up to 83.9 µM
# [3] = qHTS assay to identify small molecule antagonists of the estrogen receptor alpha (ER-alpha) signaling pathway - cell viability counter screen (AID 743074; calls by dose curve;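 also: HEK293 cells carrying ER-alpha-UAS-bla reporter stimulated with 17beta-estradiol; nearly all actives have a fitted effect of over 45% in size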); settings: ERalpha-bla HEK293 viability, CellTiter-Glo luminescence, 18 h; series mostly up to 69.4 µM
# [4] = qHTS assay to identify small molecule antagonists of the estrogen receptor alpha (ER-alpha) signaling pathway using the BG1 cell line - cell viability counter screen (AID 743081); settings: BG1Luc4E2 viability, CellTiter-Fluor, 22 h; series mostly up to 70.3 µM;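 also: compound given together with 17beta-estradiol as the ER stimulus; nearly all actives have a fitted effect of over 45% in size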
# [5] = qHTS assay to identify small molecule that activate the aryl hydrocarbon receptor (AhR) signaling pathway - cell viability counter screen (AID 743086); settings: HepG2-AhR-luc viability, CellTiter-Fluor, 24 h; series mostly up to 70.3 µM;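 also: HepG2 liver cells carrying the AhR DRE luciferase reporter; nearly all actives have a fitted effect of over 45% in size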
# Method in brief: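 HepG2-AhR-luc (HG2L7.5c1) cells, 4000/well, were preincubated 5 h at 37C, exposed to compound in qHTS format for 24 hr at 37C, then given CellTiter-Fluor for 30 min; viability was read as fluorescence in the reporter wells.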
# [6] = qHTS assay to identify small molecule antagonists of the peroxisome proliferator-activated receptor gamma (PPARg) signaling pathway - cell viability counter screen (AID 743194); settings: PPARg-bla HEK293H viability, CellTiter-Glo luminescence, 17 h, co-treated with 50 nM rosiglitazone; series mostly up to 62.6 µM; also: nearly all actives have a fitted effect of over 55% in size
# Method in brief: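 PPARg-UAS-bla HEK293H cells were plated, rested 5 h at 37 C, then treated with compounds plus rosiglitazone (50 nM final) for 17 h at 37 C; viability was then read by CellTiter-Glo luminescence after 30 min at room temperature.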
# [7] = qHTS assay for small molecule agonists of the antioxidant response element (ARE) signaling pathway (AID 743202; active = well fitted activation curve with a large enough effect in the signal ratio in the repeat runs, not every such curve was filed as active; the % refers to the signal ratio; also: potency is read from the fitted curve at half-maximal effect); settings: HepG2 ARE-bla reporter, beta-lactamase FRET, 16 h; series mostly up to 73.3 µM
# Method in brief: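 Compounds delivered in DMSO to ARE-bla HepG2 cells (2,000 cells/well, pre-incubated 5 h) and left 16 h at 37 C. LiveBLAzer B/G FRET substrate then added for 2 h at RT before fluorescence reading.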
# [8] = qHTS assay for small molecule agonists of the antioxidant response element (ARE) signaling pathway - cell viability counter screen (AID 743203; calls by dose curve; also: nearly all actives have a fitted effect of over 55% in size; also: potency is read from the fitted curve at half-maximal effect); settings: ARE-bla HepG2 viability, CellTiter-Glo luminescence, 16 h; series mostly up to 73.3 µM
# Method in brief: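 Compounds in DMSO were pinned onto ARE-bla HepG2 cells plated 5 hrs earlier at 2,000 cells/well. Sixteen hours later at 37C/5% CO2, CellTiter-Glo was added and luminescence measured after 30 min at room temperature.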
# [9] = qHTS assay for small molecule activators of the heat shock response signaling pathway - cell viability counter screen (AID 743209); settings: HSE-bla HeLa viability, CellTiter-Glo luminescence, 5 h; series mostly up to 62.6 µM; also: nearly all actives have a fitted effect of over 50% in size
# Method in brief: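 Counter screen for cytotoxicity in HeLa HSE-bla reporter cells. Treatment was 5 h at 37 C; viability was detected by luminescent ATP assay (CellTiter-Glo) in the same wells as the beta-lactamase read.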
# [10] = qHTS assay for small molecule activators of the heat shock response signaling pathway (AID 743210; active = well fitted activation curve with a large enough effect in the signal ratio in the repeat runs, with a control signal flat, not every such curve was filed as active; the % refers to the signal ratio;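 also: HeLa cells with beta-lactamase reporter driven by heat shock elements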); settings: HeLa HSE-bla reporter, beta-lactamase ratio, 5 h; series mostly up to 62.6 µM
# Method in brief: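 Reporter gene assay: HeLa cells stably bearing an HSE-bla construct, compound treatment 5 h at 37 C, LiveBLAzer substrate 2.5 h at RT, fluorescence intensity.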
# [11] = molecular target: Peroxisome proliferator-activated receptor gamma (Homo sapiens) (UniProt P37231); experiment: qHTS assay to identify small molecule antagonists of the peroxisome proliferator-activated receptor gamma (PPARg) signaling pathway (AID 743191; calls by dose curve; also: nearly all actives have a fitted effect of over 30% in size); settings: HEK293H PPARg-UAS-bla, beta-lactamase ratio, antagonist, 17 h; series mostly up to 62.6 µM
# Method in brief: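 GeneBLAzer PPARg UAS-bla HEK293H cells carrying a UAS-driven beta-lactamase reporter were plated at 3000 cells/well, preincubated 5 h at 37C, then given compound for 17 h at 37C; LiveBLAzer B/G FRET substrate was read after 1 h at room temperature.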
# Aromatase (Homo sapiens) = Aromatase (Homo sapiens) (UniProt P11511); experiment: qHTS assay to identify aromatase inhibitors (AID 743083); settings: MCF-7 aro ERE, testosterone-driven ERE luciferase, 24 h; series mostly up to 70.3 µM; also: nearly all actives have a fitted effect of over 55% in size
# [12] = qHTS assay to identify aromatase inhibitors - cell viability counter screen (AID 743084); settings: MCF-7 aro ERE viability, CellTiter-Fluor, 24 h; series mostly up to 70.3 µM;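 also: cells stimulated with testosterone during compound exposure; nearly all actives have a fitted effect of over 55% in size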
# [13] = molecular target: Aryl hydrocarbon receptor (Homo sapiens) (UniProt P35869); experiment: qHTS assay to identify small molecule that activate the aryl hydrocarbon receptor (AhR) signaling pathway (AID 743085); settings: HepG2 AhR-luc (HG2L7.5c1), luciferase, 24 h; series mostly up to 70.3 µM;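 also: HG2L7.5c1 human HepG2 liver cells with stably integrated DRE-driven firefly reporter; nearly all actives have a fitted effect of over 15% in size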
# Method in brief: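 A multiplexed format paired cell viability (CellTiter-Fluor fluorescence) with AhR-dependent luciferase output (ONE-Glo luminescence) in the same wells of HepG2 DRE-luc cells after 24 h compound exposure at 37C.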
# [14] = qHTS assay to identify small molecule antagonists of the thyroid receptor (TR) signaling pathway (AID 743065); settings: GH3.TRE-Luc, T3-stimulated luciferase inhibition, 23.5 h; series mostly up to 70.3 µM; also: nearly all actives have a fitted effect of over 55% in size
# Method in brief: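 GH3.TRE-Luc rat pituitary cells carrying two TR response elements driving luciferase were plated for 4 h, given compound plus 1 nM T3 (final), and incubated 23.5 h at 37 C. ONE-Glo luminescence measured reporter inhibition; CellTiter-Fluor fluorescence tracked cytotoxicity.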
# [15] = molecular target: Peroxisome proliferator-activated receptor gamma (Homo sapiens) (UniProt P37231); experiment: qHTS assay to identify small molecule agonists of the peroxisome proliferator-activated receptor gamma (PPARg) signaling pathway (AID 743094; active = well fitted activation curve with a large enough effect in the signal ratio in the repeat runs, not every such curve was filed as active; the % refers to the signal ratio); settings: HEK293H PPARg-UAS-bla, beta-lactamase FRET ratio, 17 h; series mostly up to 57 µM
# Method in brief: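 Following 5 h plating at 37C, PPARg-bla HEK293H cells receive compound or DMSO for 17 h; fluorescence intensity is recorded after LiveBLAzer B/G loading for 1 h at room temperature.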
# [16] = molecular target: Estrogen receptor (Homo sapiens) (UniProt P03372); experiment: qHTS assay to identify small molecule agonists of the estrogen receptor alpha (ER-alpha) signaling pathway using the BG1 cell line (AID 743079); settings: BG1Luc4E2 cells, ERE-luciferase agonist, 22 h; series mostly up to 70.3 µM; also: nearly all actives have a fitted effect of over 20% in size; also: potency is read from the fitted curve at half-maximal effect
# [17] = molecular target: Estrogen receptor (Homo sapiens) (UniProt P03372); experiment: qHTS assay to identify small molecule agonists of the estrogen receptor alpha (ER-alpha) signaling pathway (AID 743075; calls by dose curve;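 also: HEK293 GripTite cells with ER-alpha and UAS-driven beta-lactamase reporter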); settings: HEK293 ER-alpha-UAS-bla, beta-lactamase FRET ratio, 18 h; series mostly up to 70.1 µM
# Sequence of Aryl hydrocarbon receptor (Homo sapiens) (P35869 whole entry, looked up): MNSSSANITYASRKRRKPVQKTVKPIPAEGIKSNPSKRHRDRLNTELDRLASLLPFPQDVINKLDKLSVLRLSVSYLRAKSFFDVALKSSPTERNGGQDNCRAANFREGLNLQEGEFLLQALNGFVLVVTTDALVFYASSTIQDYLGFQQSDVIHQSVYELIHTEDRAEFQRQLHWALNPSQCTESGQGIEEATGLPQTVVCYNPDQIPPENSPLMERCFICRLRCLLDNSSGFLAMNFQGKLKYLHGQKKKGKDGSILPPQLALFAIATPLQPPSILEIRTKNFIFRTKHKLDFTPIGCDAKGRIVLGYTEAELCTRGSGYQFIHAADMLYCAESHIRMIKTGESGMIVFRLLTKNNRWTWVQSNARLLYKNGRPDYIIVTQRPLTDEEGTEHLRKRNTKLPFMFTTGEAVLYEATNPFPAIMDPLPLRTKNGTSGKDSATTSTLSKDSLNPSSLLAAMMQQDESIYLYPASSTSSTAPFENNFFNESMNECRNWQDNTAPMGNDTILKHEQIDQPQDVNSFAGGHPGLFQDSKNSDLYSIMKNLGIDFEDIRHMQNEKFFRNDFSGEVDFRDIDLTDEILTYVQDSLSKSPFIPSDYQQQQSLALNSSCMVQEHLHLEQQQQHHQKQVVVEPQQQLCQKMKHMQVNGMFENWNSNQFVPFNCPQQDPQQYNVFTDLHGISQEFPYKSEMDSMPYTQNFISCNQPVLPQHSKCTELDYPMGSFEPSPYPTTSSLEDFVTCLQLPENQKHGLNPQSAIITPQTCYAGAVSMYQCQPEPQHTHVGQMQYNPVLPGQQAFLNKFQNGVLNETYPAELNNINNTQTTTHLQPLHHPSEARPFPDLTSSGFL
# Sequence of Aromatase (Homo sapiens) (P11511 whole entry, looked up): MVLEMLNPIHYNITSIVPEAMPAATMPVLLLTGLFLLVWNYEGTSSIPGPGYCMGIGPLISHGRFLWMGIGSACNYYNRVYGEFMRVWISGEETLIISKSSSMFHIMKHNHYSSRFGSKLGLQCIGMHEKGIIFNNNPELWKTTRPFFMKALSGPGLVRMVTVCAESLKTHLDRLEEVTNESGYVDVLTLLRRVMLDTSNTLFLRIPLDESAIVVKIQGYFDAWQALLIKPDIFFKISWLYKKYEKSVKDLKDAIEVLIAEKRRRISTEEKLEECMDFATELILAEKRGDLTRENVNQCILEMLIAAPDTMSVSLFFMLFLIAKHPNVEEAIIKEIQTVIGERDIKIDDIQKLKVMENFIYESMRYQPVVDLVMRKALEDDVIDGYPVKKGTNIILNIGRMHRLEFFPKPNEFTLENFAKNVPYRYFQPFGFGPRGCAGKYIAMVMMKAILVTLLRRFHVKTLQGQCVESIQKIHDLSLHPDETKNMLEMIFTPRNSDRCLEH
# Sequence of Estrogen receptor (Homo sapiens) (P03372 whole entry, looked up): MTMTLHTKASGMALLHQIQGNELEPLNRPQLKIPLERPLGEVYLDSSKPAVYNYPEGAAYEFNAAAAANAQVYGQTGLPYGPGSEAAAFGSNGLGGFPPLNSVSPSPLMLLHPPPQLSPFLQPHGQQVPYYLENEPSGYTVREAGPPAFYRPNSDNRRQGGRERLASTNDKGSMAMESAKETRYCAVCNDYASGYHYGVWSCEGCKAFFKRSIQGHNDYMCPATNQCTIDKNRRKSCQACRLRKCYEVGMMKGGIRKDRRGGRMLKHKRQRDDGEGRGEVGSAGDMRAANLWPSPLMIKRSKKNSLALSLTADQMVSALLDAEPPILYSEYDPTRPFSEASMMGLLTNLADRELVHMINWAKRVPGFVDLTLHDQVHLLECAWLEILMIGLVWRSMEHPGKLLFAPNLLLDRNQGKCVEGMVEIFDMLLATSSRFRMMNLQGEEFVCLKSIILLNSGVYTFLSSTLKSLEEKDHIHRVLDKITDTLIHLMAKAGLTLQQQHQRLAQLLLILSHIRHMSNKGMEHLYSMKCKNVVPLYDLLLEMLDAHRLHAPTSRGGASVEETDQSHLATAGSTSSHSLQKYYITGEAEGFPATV
# Sequence of Peroxisome proliferator-activated receptor gamma (Homo sapiens) (P37231 whole entry, looked up): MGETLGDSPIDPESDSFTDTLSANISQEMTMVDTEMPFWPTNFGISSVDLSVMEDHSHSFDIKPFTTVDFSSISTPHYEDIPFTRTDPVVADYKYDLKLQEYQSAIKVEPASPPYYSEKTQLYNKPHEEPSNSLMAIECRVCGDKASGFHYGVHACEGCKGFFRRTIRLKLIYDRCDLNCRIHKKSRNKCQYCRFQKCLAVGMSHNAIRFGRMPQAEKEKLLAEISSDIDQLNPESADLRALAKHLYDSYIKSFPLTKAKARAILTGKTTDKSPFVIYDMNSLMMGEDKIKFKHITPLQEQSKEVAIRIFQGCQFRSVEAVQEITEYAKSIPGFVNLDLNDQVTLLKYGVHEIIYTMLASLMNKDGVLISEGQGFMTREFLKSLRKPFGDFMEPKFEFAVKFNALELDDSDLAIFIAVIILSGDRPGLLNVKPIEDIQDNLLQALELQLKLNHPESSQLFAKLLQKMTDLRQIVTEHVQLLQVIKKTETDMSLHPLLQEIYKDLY
Compound,Potency [1],Potency [2],Potency [3],Potency [4],Potency [5],Potency [6],Potency [7],Potency [8],Potency [9],Potency [10],Potency [11],Potency (Aromatase (Homo sapiens)),Potency [12],Potency [13],Potency [14],Potency [15],Potency [16],Potency [17]
O=C1CC2(CCCC2)CC(=O)N1CCCCN1CCN(c2ncccn2)CC1,inactive,inactive,inactive,inactive,inactive,inactive,27.3 µM (active),inactive,inactive,inactive,–,–,–,–,–,–,–,–
C#CC(C)(CC)OC(=O)c1ccccc1C(=O)O (configuration not stated),–,–,–,–,–,inactive,inactive,inactive,–,inactive,inactive,–,–,–,–,–,–,–
N[C@@H]1CONC1=O,–,–,–,inactive,inactive,inactive,inactive,inactive,–,inactive,–,inactive,inactive,inactive,–,–,–,–
CC(C)(C)NCC(O)c1cc(O)cc(O)c1 (configuration not stated),–,inactive,inactive,inactive,inactive,inactive,inactive,inactive,inactive,inactive,–,inactive,inactive,inactive,inactive,inactive,–,–
Nc1ccc2cc3ccccc3cc2c1,–,inactive,–,inactive,–,inactive,–,inactive,inactive,–,–,inactive,–,–,inactive,–,9.86 µM (active) and 24.3 µM (active),–
O=Cc1ccc(Cl)cc1,–,inactive,inactive,inactive,inactive,inactive,inactive,inactive,inactive,inactive,inactive,inactive,inactive,–,inactive,inactive,–,–
O=C1OC2(c3ccc(O)cc3Oc3cc(O)ccc32)c2ccccc21,–,inactive,inactive,–,–,inactive,–,inactive,inactive,–,–,inactive,–,inactive,inactive,–,inactive and 23.7 µM (active),inactive
O=C(O)Cn1cnnn1,–,–,–,–,–,inactive,inactive,inactive,–,inactive,inactive,–,–,–,–,–,–,–
CC(COc1ccccc1)N(CCCl)Cc1ccccc1 (configuration not stated),–,–,inactive,inactive,inactive,–,–,61.1 µM (active) and inactive,inactive,–,inactive,inactive,inactive,–,–,inactive,–,–
O,inactive,–,inactive,inactive,inactive,inactive,inactive,inactive,inactive,–,–,inactive,inactive,inactive,–,–,–,–
C[N+]1([O-])CCOCC1,–,inactive,inactive,inactive,inactive,inactive,inactive,inactive,inactive,inactive,inactive,inactive,inactive,inactive,inactive,inactive,–,–
C/C=C/c1ccc(OCC)c(O)c1,–,inactive,inactive,inactive,inactive,–,inactive,inactive,inactive,inactive,inactive,inactive,inactive,–,inactive,inactive,–,–
CC(=O)O[C@]1(C(C)=O)CC[C@H]2[C@@H]3C[C@H](C)C4=CC(=O)CC[C@]4(C)[C@H]3CC[C@@]21C,inactive,–,inactive,inactive,inactive,inactive,–,inactive,–,–,inactive,inactive,inactive,inactive,–,–,inactive,inactive
CC(C)(C)c1ccccc1,inactive,–,inactive,inactive,–,–,inactive,inactive,inactive,inactive,–,–,–,–,–,–,–,–
NC(N)=NC(=O)Cc1c(Cl)cccc1Cl,–,inactive,inactive,–,inactive,inactive,–,inactive,–,–,inactive,inactive,inactive,inactive,–,inactive,–,–
Nc1cc(S(=O)(=O)O)cc2cc(S(=O)(=O)O)cc(O)c12,inactive,–,inactive,inactive,inactive,inactive,inactive,inactive,–,–,inactive,inactive,inactive,inactive,–,inactive,–,–
NC12CC3CC(CC(C3)C1)C2,–,inactive,inactive,inactive,inactive,inactive,inactive,inactive,inactive,–,inactive,inactive,inactive,inactive,–,inactive,–,–
